Results with a measured potency or affinity are listed apart. Calls of active or inactive are those of the source.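 The calls were made as follows: active = signal-lowering compounds whose fitted half-maximal concentration is at or below twice the top tested dose in every run; inconclusive = runs disagree, flat 30 to 70% inhibition, or poor curve fit; inactive = the rest.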

For this assay, the target named is Protein S100-A4 (Homo sapiens) (UniProt P26447). The assay is described as follows: S100A4-myosin IIA binding inhibitor potency, dose response, biochemical, fluorescence polarization, cherry-picked hits (AID 687001). Conditions: FP, S100A4/TAMRA-myosin IIA peptide binding; series mostly up to 11 µM. On the technique in general: In fluorescence polarisation assays a small probe gives low polarisation when free and higher when bound to something large.
Protein S100-A4 (Homo sapiens), sequence (P26447 whole entry, looked up): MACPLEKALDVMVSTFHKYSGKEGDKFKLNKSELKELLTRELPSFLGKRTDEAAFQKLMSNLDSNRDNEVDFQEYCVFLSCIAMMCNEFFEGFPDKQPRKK
Consider `Cc1ccc2[nH]c(=O)c3cc(C(=O)NCCC(C)C)sc3c2c1`, for which the outcome was inactive.

On to `Nc1nnc(COc2ccc(Br)cc2Br)s1`, for which the call was inactive.

In the case of `COc1ccc(/C=C2/CCCc3ccccc3C2=O)cc1`, the compound was classed as inactive. In the case of `CC(=O)Nc1cccc(C(=O)NC2CCCc3c2cnn3-c2ccccc2F)c1` (centres undefined), the outcome was inactive.

Consider `Cc1cccc(NC(=O)CNC(=O)c2ccccc2Cl)n1`, for which the result was inactive. As for `Cn1c(/C(C#N)=C(\O)c2cc(Cl)sc2Cl)nc2ccccc21`, the compound was called inactive. For the compound `COc1ccccc1CN1CCNC(=O)C1CC(=O)NCCCN1CCOCC1` (centres undefined), the compound was classed as inactive. For `COc1ccccc1NC(=S)NC(=O)Cc1ccccc1`, the compound was called inactive.

For the compound `CC(=O)Nc1ccc(NC(=O)C(C)OC(=O)CCCN=C2NS(=O)(=O)c3ccccc32)cc1` (centres undefined), the result was inactive. For the compound `O=C(COC(=O)CCCN1C(=O)c2cccc3cccc(c23)C1=O)NC1CCS(=O)(=O)C1` (centres undefined), the compound was classed as inactive.

Regarding `C[C@@H]1CN([C@@H](C)CO)C(=O)c2cc(NC(=O)NC3CCCCC3)ccc2O[C@@H](C)CCCCO[C@@H]1CN(C)S(=O)(=O)c1cn(C)cn1`, the call was inactive.

As for `CC(C)CC#Cc1ccc([C@H]2[C@H]3CN(C(=O)Cc4cccnc4)CC(=O)N3[C@H]2CO)cc1`, the compound was classed as inactive. Regarding `CCN(CC(=O)NCc1ccc(F)cc1)C(=O)/C=C/c1ccc(OC)c(S(=O)(=O)NC(C)C)c1`, the call was inactive. As for `Cc1cc(Br)ccc1NC(=S)NC1CCCC1`, the result was inactive. For the compound `CCCNC(=O)C(Cc1ccc(C(F)(F)F)cc1)NC(=O)c1ccc2ccccc2n1` (centres undefined), the call was inactive. As to `Cc1cccc2c(CC(=O)Nc3ccccc3)noc12`, the call was inactive. As to `CCCCn1c(SCC(=O)NC2CCS(=O)(=O)C2)nc2ccccc2c1=O` (centres undefined), the outcome was inactive. As for `O=C1CN(Cc2ccc(F)cc2)C[C@@H]2[C@@H](c3ccc(-c4ccccc4F)cc3)[C@H](CO)N12`, the call was inactive.

For `C[C@@H]1CCCCO[C@@H](CN(C)C(=O)Cc2ccccc2)[C@H](C)CN([C@@H](C)CO)C(=O)c2cc(NC(=O)Nc3ccc4c(c3)OCO4)ccc2O1`, the outcome was inactive.

`CN1CCc2c(sc(NC(=O)C3COc4ccccc4O3)c2C(N)=O)C1` (centres undefined): the compound was classed as inactive. On to `Cc1ccc(CNC(=O)Cn2cnc(C(=O)Nc3ccc(C)c(C)c3)n2)o1`, for which the call was inactive. In the case of `O=C(Nc1cccc(Cl)c1)N[C@H]1CC[C@H](CCNC(=O)C2CCCC2)O[C@H]1CO` it was “inactive”; in that of `COc1cccc(-c2ccc3c(c2)[C@H]2[C@H](CCN2C(=O)c2ccc4c(c2)OCO4)[C@H](CO)N3C)c1`, “inactive”.

With `CN(C)CC(=O)N1CC2(C1)[C@@H](c1ccccc1)[C@@H](CO)N2S(C)(=O)=O`, the call was inactive. In the case of `CCCNC(=O)N1C[C@H](O)COC[C@@H]2O[C@@H](CC(=O)NCCCN3CCOCC3)CC[C@H]21` it was “inactive”. With `C[C@@H]1CN([C@@H](C)CO)S(=O)(=O)c2ccc(-c3ccccc3)cc2O[C@H]1CN(C)Cc1cccc(F)c1` the entry was “inactive”; with `Cc1nn(C)cc1S(=O)(=O)Nc1ccc(C(F)(F)F)cc1`, “inactive”. With `COCCOC(=O)c1nccnc1C(=O)Nc1ccc(S(=O)(=O)N2CCOCC2)cc1`, the outcome was inactive.

In the case of `CCCCN(C(=O)c1c(-c2ccccc2)noc1C)c1c(N)n(CCC)c(=O)[nH]c1=O`, the compound was called inactive. Consider `CCOc1ccc(N(CC(=O)NCCOc2ccccc2OC)S(=O)(=O)c2ccccc2)cc1`, for which the call was inactive. On to `CCN1CCN(CCNC(=O)c2cc(Cl)c(NC(=O)C3=C(C)OCCS3)cc2OC)CC1`, for which the compound was called inactive. For the compound `O=C(C1CCCC1)N1C[C@@H]2[C@H](c3ccccc31)[C@@H](CO)N2C(=O)c1ccccc1F`, the call was inactive.

Consider `Cn1c(=O)oc2cc(S(=O)(=O)NCc3ccc(Cl)cc3)ccc21`, for which the compound was classed as inactive.

Regarding `CCn1c(SCC(=O)O)nnc1-c1ccc2[nH]c(C)c(C)c2c1`, the compound was called inactive.

Consider `C[C@@H]1CCCCO[C@@H](CN(C)C(=O)C2CCCCC2)[C@@H](C)CN([C@H](C)CO)C(=O)c2cc(NC(=O)Nc3cccc4ccccc34)ccc2O1`, for which the compound was classed as inactive.

On to `CO[C@@H]1CN(C)C(=O)c2ccc(NC(=O)c3ccc(F)cc3)cc2OC[C@H](C)N(C(=O)CC2CC2)C[C@H]1C`, for which the compound was classed as inactive. Regarding `Cc1cc(=O)oc2c3c(cc(OCC(=O)NCC(=O)N[C@H](C(=O)O)C(C)C)c12)OC(C)(C)CC3`, the call was inactive. Take `Cc1ccc(NC(=O)CSc2ccc(-c3cccnc3)nn2)cc1`: the compound was classed as inactive. Take `CN1C(C(=O)Nc2ccc(OC(F)(F)F)cc2)=CC(c2ccco2)=NS1(=O)=O`: the result was inactive.

The values above are taken from PubChem BioAssay AID687001 (Broad Institute, 2013).
